Source: PubChem BioAssay (National Center for Advancing Translational Sciences (NCATS))
TDP1 inh = TDP1 (human) enzyme inhibition; Q9NUW8; AID 485290; 350,000 compounds, 0.28% hits; Potency, µM (titrated, usually from 130 µM), without a hit: at the highest dose activity change, negative = inhibition, most hits filed as inhibitors; recombinant TDP1, AlphaScreen DNA substrate cleavage; further: on the % scale 0 is the no-effect control and ±100 the full control effect; nearly all actives have a fitted effect of over 40% in size
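Steps: enzyme plus compound, 15 min RT; add biotin/phosphotyrosine-FITC oligonucleotide (15 nM final), react 5 min; add donor/acceptor beads (10 ug/ml final), 10 min; read AlphaScreen. Tdp1 at 1 nM final.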
DT40 TDP1 no CPT = qHTS for Inhibitors of human tyrosyl-DNA phosphodiesterase 1 (TDP1): qHTS in cells in absence of CPT; DT40 Tdp1-/- hTDP1 cells, no CPT, ATP luminescence, 48 h; Potency, µM (series often up to 46.2 µM), for inactives: top-dose activity change, negative = growth inhibition, usual class: inhibitors; 420,000 compounds, 15% hits; AID 686978, 2013; further: on the % scale 0 is the no-effect control and ±100 the full control effect; nearly all actives have a fitted effect of over 55% in size
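A cellular qHTS used chicken DT40 cells lacking endogenous Tdp1 but carrying stably transfected human TDP1. Compounds were applied without camptothecin, and cell growth kinetics were judged by ATP-dependent luminescence after ≥48 hr.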
DT40 TDP1 CPT = growth inhibition of DT40 Tdp1-/-;hTDP1 cells with camptothecin (screen for TDP1 inhibitors). chicken DT40 Tdp1-/-;hTDP1 cells + 20 nM CPT, ATP luminescence, 48 h. Potency, µM (doses to about 46.2 µM), for inactives: at the highest dose activity change, negative = growth inhibition, actives largely listed as inhibitors. 420,000 compounds, 12% hits. AID 686979; further: on the % scale 0 is the no-effect control and ±100 the full control effect; nearly all actives have a fitted effect of over 55% in size
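Chicken DT40 Tdp1-/- cells stably complemented with human TDP1 were seeded at 400 cells/well in medium containing 20 nM camptothecin, exposed to pin-transferred compounds, and grown at 37 °C for at least 48 hr. Viability was read as ATP luminescence.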
ClpP mod = qHTS Assay for Activators of ClpP; Potency, µM (top dose mostly 57.5 µM), inactives show at the highest dose activity change, negative = active; 340,000 compounds, 1.9% hits; purified B. subtilis ClpP, FRET peptide cleavage, 20 min; ATP-dependent Clp protease proteolytic subunit (Bacillus subtilis (strain 168)), P80244; active means well fitted falling curve with a large enough effect; inconclusive means small, poorly fitted or top-dose-only effect; inactive means no such curve, though single readings can be large or run the other way; further: the source files actives as falling curves though it sought activators and does not explain the sign; nearly all actives have a fitted effect of over 65% in size
Target sequence (P80244 whole entry, looked up): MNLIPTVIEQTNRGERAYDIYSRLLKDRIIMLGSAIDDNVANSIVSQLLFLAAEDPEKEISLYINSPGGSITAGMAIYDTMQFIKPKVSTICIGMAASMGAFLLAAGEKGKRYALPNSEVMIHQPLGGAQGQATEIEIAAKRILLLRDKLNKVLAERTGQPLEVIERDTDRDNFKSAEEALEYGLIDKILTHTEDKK
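Purified B. subtilis ClpP, 10 microg/mL final in Tris/HCl pH8 with KCl, BSA, glycerol and Tween-20, cleaved an Abz/nitrotyrosine-quenched decapeptide. Fluorescence (ex 320, em 430) was read at 0 and 20 min at room temperature. Delta was normalized to 5.8 microM ADEP and DMSO/no-enzyme controls.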
Numbers without * were called inactive; u = inconclusive; x = not tested or not shown; [ ] = another dose, or the depositor's remark. An excerpt weighted towards active compounds, which were near 17% of everything screened. Unless noted, the call rests on the fitted dose curve; in most records, active means well fitted curve in the direction sought with a large enough effect; inconclusive means small, poorly fitted or top-dose-only effect, or another doubt; inactive means no such curve, though single readings can be large; an effect the other way counts as inactive or inconclusive. Potency means the concentration at half of the fitted maximal effect.

SMILES	TDP1 inh	DT40 TDP1 no CPT	DT40 TDP1 CPT	ClpP mod
CC1C(=O)N(Cc2cn(CCC3OCCO3)nn2)CCS(=O)(=O)N1Cc1ccc(-c2ccccc2)cc1 (centres undefined)	x	u	-29.3%	1.7%
CCC(Oc1ccc(F)cc1)C(=O)Nc1nc(-c2ccc(F)cc2)ns1 (centres undefined)	0.0%	10.3µM*	18.4µM*	-0.1%
Cc1ccc(NC(=O)c2cnc(SCC(=O)c3ccccc3)n(C)c2=O)cc1	0.2%	16.4µM*	-35.6%	-2.9%
Cc1ccc(Cn2c(CN3CCC(C(=O)O)CC3)cc3ccccc32)cc1	2.5%	-27.4%	-29.5%	-2.7%
COc1ccc(NC(=O)CCc2nnc3ccc(N4CCC(C)CC4)nn23)cc1	5.0%	u	u	-0.2%
CCc1ccc(NC(=O)c2ccc3c(c2)N(Cc2ccc(C)cc2)CCS3)cc1	1.3%	u	14.6µM*	4.3%
O=C(Cn1ncc2c3ccccc3n(Cc3ccc(Cl)cc3)c2c1=O)NCc1ccccn1	10.1%	u	u	-25.5%
Cc1nc2ccc(NS(=O)(=O)c3cccc([N+](=O)[O-])c3)cc2s1	4.0%	14.6µM*	18.4µM*	x
COc1ccc(-c2[nH]ncc2[C@@H]2C[C@H]3CN(Cc4ccccc4C)C(=O)[C@]34CCCN24)cc1	3.6%	u	u	0.0%
COC(=O)c1cc(OC)c(OC)cc1NC(=O)c1ccc(C)o1	7.8%	18.4µM*	14.6µM*	-6.2%
Cc1cccc(-c2nnc3sc(-c4ccccc4)nn23)c1	1.0%	12.6µM*	20µM*	-0.3%
COC(=O)C1=C(C)N(Cc2ccccc2)C(=O)N[C@@H]1c1ccccc1	0.6%	x	x	x
COc1cccc(CSc2nc(-c3ccccc3F)nc3c2Cc2c(CO)cnc(C)c2O3)c1	-5.1%	20.6µM*	u	1.1%
Cc1cc(C)c2c(=O)nc(SCc3ccccc3C)n(C3CC3)c2n1	2.7%	-15.6%	-21.8%	2.3%
Cc1ccc(C)c(N2CCN(C(=O)c3ccc(NC(=O)c4nsc5ccccc45)cc3)CC2)c1	2.7%	18.4µM*	20.6µM*	-0.8%
O=C(/C=C/c1ccc(Cl)cc1Cl)Nc1ccc(CN2CCOCC2)cc1	2.7%	u	u	-0.3%
CCOc1ccc(N2C(=O)CC(N(CCc3ccc(OC)c(OC)c3)C(=O)/C=C/C(=O)O)C2=O)cc1 (centres undefined)	x	19.5%	-14.5%	0.6%
Cc1c(NC(=O)COC(=O)c2ccc(O)cc2)c(=O)n(-c2ccccc2)n1C	1.4%	-2.5%	-3.8%	-1.7%
CCC(=O)N1CCc2cc(Br)c(S(=O)(=O)CCC(=O)NCCc3ccccc3)cc21	x	-13.3%	-10.4%	x
Cn1c(OCC2CCCO2)nc2cc(-c3ccccc3)sc2c1=O (centres undefined)	x	u	23.1µM*	-27.0%
COC(CNc1cc(=O)oc2ccccc12)OC	-2.0%	6.0%	-6.2%	-0.3%
Cc1nnc(NC(=O)CCC(=O)N2CCN(CCOc3cccc4ccccc34)CC2)s1	x	23.1µM*	u	-0.4%
CCC(C)[C@H]1O[C@]2(C=C[C@@H]1C)C[C@@H]1C[C@@H](C/C=C(\C)[C@@H](O[C@H]3C[C@H](OC)[C@@H](O[C@H]4C[C@H](OC)[C@H](NC(C)=O)[C@H](C)O4)[C@H](C)O3)[C@@H](C)/C=C/C=C3\CO[C@@H]4[C@H](O)C(C)=C[C@@H](C(=O)O1)[C@]34O)O2 (some centres undefined)	x	2.66µM*	4.22µM*	x
Cc1ccc(CN2CCSc3ccc(C(=O)Nc4ccc(F)cc4F)cc32)cc1	1.3%	u	16.4µM*	4.1%
CC1(C(=O)NCc2ccccc2)CCC(=O)N1CC(F)(F)F (centres undefined)	x	9.4%	-1.9%	2.7%
SMILES	TDP1 inh	DT40 TDP1 no CPT	DT40 TDP1 CPT	ClpP mod
Cc1ccc(-c2noc(-c3nnn(CC(=O)Nc4ccc(C)c(Cl)c4)c3N)n2)cc1	8.5%	-14.4%	-27.9%	0.6%
O=C(CCC1N=C2c3ccccc3N=C(SCC(=O)Nc3ccc(F)cc3)N2C1=O)NCc1cccs1 (centres undefined)	4.4%	14.6µM*	14.6µM*	-7.2%
CCCCn1nc(NC(=O)c2cccc(Cl)c2)c2cc3ccc(C)cc3nc21	-9.8%	u	u	-11.2%
COc1c(Cl)cc(Cl)cc1C(=O)Nc1ccc(CN2CCOCC2)cc1	x	u	16.4µM*	-1.3%
Cc1nn(-c2ccccc2)c(=S)n1-c1ccccc1	2.1%	13µM*	20.6µM*	-1.4%
N=c1c(C(=O)NCc2ccc3c(c2)OCO3)cc2c(=O)n3ccccc3nc2n1CC1CCCO1 (centres undefined)	1.8%	u	u	3.2%
CSc1ccc(CN2CCC(C)(Oc3ccccc3F)C2)cc1 (centres undefined)	x	u	u	-0.4%
Nc1ccc(N2CCN(C(=O)c3cccs3)CC2)cc1	7.8%	14.6µM*	u	-1.6%
COc1cc(CNC(=O)Nc2nc(C(N)Cc3ccc(C(F)(F)F)cc3)cs2)cc(OC)c1OC (centres undefined)	x	11.6µM*	13µM*	-3.2%
COc1ccc(C2c3cc(OC)c(OC)cc3CCN2C(=O)c2cccc([N+](=O)[O-])c2)cc1OC (centres undefined)	x	u	-23.5%	3.9%
CCC(Cn1nnc2ccccc2c1=O)NC(=O)Nc1cc(Cl)ccc1OC (centres undefined)	2.3%	u	u	-1.8%
CC1CCN(CCCNC(=O)c2ccc3c(Cl)c4c(nc3c2)CCCC4)CC1	1.9%	3.66µM*	13µM*	x
C=C1C=C(C)n2ncc(C(=O)N(CCc3ccccc3)Cc3ccccc3)c2N1	x	u	u	4.6%
Cc1cc(C(=O)N/N=C/c2ccc(N(C)C)cc2)c2ccccc2n1	0.0%	4.11µM*	2.91µM*	x
CC(C)c1nc2c(c(=O)c3ccccc3n2C)c(=O)n1-c1ccc(F)cc1	0.0%	11.6µM*	14.6µM*	28.2µM*
Cc1ccccc1NC(=O)Nc1nnc(N(C)Cc2ccccc2)s1	5.7%	16.4µM*	u	2.5%
CCN1CCN(c2cc(C)c3cc(NC(=O)/C=C/c4cccc(OC)c4OC)ccc3n2)CC1	5.9%	u	u	8.0%
CN1c2ccsc2/C(=N/Nc2ccc(F)cc2)CS1(=O)=O	9.3%	2.59µM*	2.06µM*	x
CC(=O)n1cc([C@@H]2C=C(C(=O)NCc3ccccc3)O[C@H](OCCCCO)C2)c2ccccc21	5.1%	18.4µM*	u	-9.0%
CCOc1cc(-c2nc(-c3ccc(-c4ccc(C)cc4)nc3OC)no2)cc(OCC)c1OCC	3.2%	u	u	17.3%
OCCCNc1ncnc2c1ncn2[C@H]1CN(Cc2ccc3c(c2)OCO3)C[C@@H](CO)O1	x	-2.6%	u	-0.5%
Cc1ccccc1NC(=O)c1ccc(Nc2c([N+](=O)[O-])cc([N+](=O)[O-])c3ccccc23)cc1	4.2%	23.1µM*	u	1.7%
COc1ccccc1Nc1nc(C)cc(C)n1	3.8%	-0.6%	9.9%	17.8µM*
C/C(=N\NC(=S)Nc1ccccc1C)c1cc2ccccc2o1	x	5.17µM*	4.11µM*	x
COc1ccc(-c2nc(SCC(=O)Nc3ccc4c(c3)OCCO4)c(-c3ccccc3)[nH]2)cc1	-2.1%[12.3 µM]	23.1µM*	u	-5.1%
CCc1nc2ccc(C(=O)Nc3cc(-c4ccccc4)ccc3OC)cn2c1N(C)CCCc1ccccc1	x	u	u	-11.4%
